The text below walks through data of PubChem BioAssay (NCATS).

Each structure is given as a SMILES string. Values joined by “and” are separate entries in the source; they are usually repeats but may differ in a detail not shown here. Identical values can stand only once. Results filed as inconclusive are left out. Some structures have more than one record in an assay (separate samples or runs), and their calls can disagree. Active and inactive are the calls of the source. The call rests on the fitted dose curve; in most records, active means well fitted curve in the direction sought with a large enough effect; inconclusive means small, poorly fitted or top-dose-only effect, or another doubt; inactive means no such curve, though single readings can be large; an effect the other way counts as inactive or inconclusive.

Assay [1] has as its target Rap guanine nucleotide exchange factor 3 (Homo sapiens) (UniProt O95398). Put plainly: Confirmatory qHTS for antagonist of cAMP-regulated guanine nucleotide exchange factor 3 (EPAC1) (AID 1645880). Further: nearly all actives have a fitted effect of over 55% in size. Further: potency means the concentration at half of the fitted maximal effect. The essentials:
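Nucleotide exchange uses 100 nM EPAC1, 250 nM RAP1B-BODIPY-GDP and 50 uM GDP, with compounds in a concentration-titration series. After 5 min at room temperature, fluorescence (480 nm ex/540 nm em) is read every 5 min for 30 min. Data are normalized to control ATA and DMSO.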
A general note: qHTS replaces the single test concentration by a dilution series.

Assay [2] shares this target. Put plainly: Confirmatory qHTS for agonist of cAMP-regulated guanine nucleotide exchange factor 3 (EPAC1) (AID 1645881).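 Further: EPAC1 catalysed release of BODIPY-GDP from Rap1B seen as fluorescence loss; 100% = effect of cAMP agonist control; nearly all actives have a fitted effect of over 75% in size.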
Assay [3] has as its target Rap guanine nucleotide exchange factor 4 (Homo sapiens) (UniProt Q8WZA2). Put plainly: Confirmatory qHTS for agonist of cAMP-regulated guanine nucleotide exchange factor 4 (EPAC2) (AID 1645884).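 Further: nucleotide exchange releases bodipy-GDP from Rap1 and this lowers its fluorescence; on the % scale 0 is the no-effect control and ±100 the full control effect; nearly all actives have a fitted effect of over 65% in size.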
Assay [4] has the same target. Put plainly: Confirmatory qHTS for antagonist of cAMP-regulated guanine nucleotide exchange factor 4 (EPAC2) (AID 1645885). Further: nearly all actives have a fitted effect of over 25% in size. Further: potency means the concentration at half of the fitted maximal effect. On activity change, negative = inhibition: on the % scale 0 is the no-effect control and ±100 the full control effect.
Assay [5] addresses Rap guanine nucleotide exchange factor 3 (Homo sapiens) (UniProt O95398). Put plainly: Counterscreen qHTS for antagonist of cAMP-regulated guanine nucleotide exchange factor 3 (EPAC1) (AID 1645888).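 Further: fluorescence loss as bound BODIPY-GDP is released from Rap1B; % of control where 0% means no effect.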 The essentials: (§1)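 Rap1B–BODIPY-GDP (250 nM) with 50 uM GDP; compounds pin-transferred to 9.74 nM–152 uM final (activator) or from 7.32 nM upwards (inhibitor). Fluorescence Ex/Em 480/540 nm read at 5 and 30 min, then after adding cAMP or buffer, at room temperature.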

The target is the same in assay [6]. Put plainly: Counterscreen qHTS for agonist of cAMP-regulated guanine nucleotide exchange factor 3 (EPAC1) (AID 1645889). Further: % of control where 0% means no effect; nearly all actives have a fitted effect of over 40% in size. The essentials: as §1
A general note: The purpose of a counterscreen is to sort out artefacts and off-target activity.

Chain of Rap guanine nucleotide exchange factor 3 (Homo sapiens) (O95398 whole entry, looked up): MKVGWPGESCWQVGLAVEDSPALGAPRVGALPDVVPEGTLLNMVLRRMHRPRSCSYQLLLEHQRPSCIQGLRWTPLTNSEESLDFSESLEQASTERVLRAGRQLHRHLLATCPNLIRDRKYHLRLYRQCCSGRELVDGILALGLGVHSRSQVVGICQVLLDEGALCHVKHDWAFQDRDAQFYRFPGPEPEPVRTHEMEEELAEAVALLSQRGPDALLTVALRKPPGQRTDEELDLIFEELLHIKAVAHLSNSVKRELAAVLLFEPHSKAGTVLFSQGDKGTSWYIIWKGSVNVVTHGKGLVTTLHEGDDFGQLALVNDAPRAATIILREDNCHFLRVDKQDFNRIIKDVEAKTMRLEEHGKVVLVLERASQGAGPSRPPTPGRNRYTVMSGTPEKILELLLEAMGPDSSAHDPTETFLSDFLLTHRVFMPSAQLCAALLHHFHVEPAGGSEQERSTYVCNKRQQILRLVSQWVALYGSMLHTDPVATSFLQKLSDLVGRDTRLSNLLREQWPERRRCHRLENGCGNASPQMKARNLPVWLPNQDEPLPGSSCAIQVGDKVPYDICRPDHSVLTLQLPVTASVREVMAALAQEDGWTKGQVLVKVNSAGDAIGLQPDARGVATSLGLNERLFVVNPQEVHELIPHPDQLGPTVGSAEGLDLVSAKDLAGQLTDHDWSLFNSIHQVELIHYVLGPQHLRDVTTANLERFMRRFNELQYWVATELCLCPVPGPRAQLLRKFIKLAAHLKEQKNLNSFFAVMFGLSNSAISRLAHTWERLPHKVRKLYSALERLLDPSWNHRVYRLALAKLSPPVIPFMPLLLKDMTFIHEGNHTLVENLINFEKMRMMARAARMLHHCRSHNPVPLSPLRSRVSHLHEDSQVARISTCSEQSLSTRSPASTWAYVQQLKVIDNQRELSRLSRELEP
Chain of Rap guanine nucleotide exchange factor 4 (Homo sapiens) (Q8WZA2 whole entry, looked up): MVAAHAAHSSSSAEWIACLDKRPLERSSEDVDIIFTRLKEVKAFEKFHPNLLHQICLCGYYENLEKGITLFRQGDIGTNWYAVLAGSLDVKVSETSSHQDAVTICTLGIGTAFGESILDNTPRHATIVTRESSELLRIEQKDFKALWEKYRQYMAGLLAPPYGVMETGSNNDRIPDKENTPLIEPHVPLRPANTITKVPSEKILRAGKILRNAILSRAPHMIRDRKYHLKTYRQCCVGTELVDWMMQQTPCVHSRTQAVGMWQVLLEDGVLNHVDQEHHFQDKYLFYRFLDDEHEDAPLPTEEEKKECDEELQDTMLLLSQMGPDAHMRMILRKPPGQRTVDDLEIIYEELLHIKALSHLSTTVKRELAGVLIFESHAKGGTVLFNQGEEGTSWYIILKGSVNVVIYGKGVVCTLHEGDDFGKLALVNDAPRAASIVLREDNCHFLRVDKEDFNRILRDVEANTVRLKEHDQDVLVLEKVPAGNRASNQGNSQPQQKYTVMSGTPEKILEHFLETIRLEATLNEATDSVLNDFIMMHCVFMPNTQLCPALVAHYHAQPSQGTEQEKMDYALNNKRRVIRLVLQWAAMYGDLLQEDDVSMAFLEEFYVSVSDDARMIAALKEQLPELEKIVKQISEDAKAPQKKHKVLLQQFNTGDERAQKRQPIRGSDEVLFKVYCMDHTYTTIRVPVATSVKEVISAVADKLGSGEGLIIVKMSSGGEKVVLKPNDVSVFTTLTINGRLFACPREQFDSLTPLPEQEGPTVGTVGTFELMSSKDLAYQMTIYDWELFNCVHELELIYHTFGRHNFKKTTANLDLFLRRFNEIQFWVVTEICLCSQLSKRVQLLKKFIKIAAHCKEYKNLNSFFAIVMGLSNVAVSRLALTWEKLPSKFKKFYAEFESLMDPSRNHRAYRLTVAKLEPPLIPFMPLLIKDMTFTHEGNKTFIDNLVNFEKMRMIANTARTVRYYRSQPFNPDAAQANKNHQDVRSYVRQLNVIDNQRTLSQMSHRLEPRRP

With `Cc1ccc2c(c1)c1c(c(=O)n(-c3cccc(Cl)c3)c(=O)n1C)n2C`, the Potency entry in assay [1], in assay [2], in assay [3], in assay [4], in assay [5] and in assay [6] was “inactive” throughout.

Consider `O=C(OCc1c(-c2ccccc2)ncc2ccccc12)c1ccco1`, for which the Potency entry in assay [1], in assay [2], in assay [3], in assay [4], in assay [5] and in assay [6] was “inactive” in each case.

Consider `CC(=O)N1CCN(C(=O)COc2ccc(Br)cc2)CC1`, for which the Potency result in assay [1], in assay [2], in assay [3], in assay [4], in assay [5] and in assay [6] was “inactive” in each case.

For `CCOc1c(O)ccc(/C=C2\SC(=S)NC2=O)c1[N+](=O)[O-]`, the Potency in assay [1] was 37.9 µM (active). Further, the Potency entry in assay [2], in assay [3], in assay [4], in assay [5] and in assay [6] was “inactive” in each case.

`CCOc1ccc(CCNC(=O)c2cccc(S(=O)(=O)N3CCCCC3)c2)cc1OCC`: the Potency result in assay [1], in assay [2], in assay [3], in assay [4], in assay [5] and in assay [6] was “inactive” each time.

On to `O=C1NC(=O)/C(=C/c2ccccn2)S1`, for which the Potency result in assay [1], in assay [2], in assay [3], in assay [4], in assay [5] and in assay [6] was “inactive” throughout.

Turning to `Cc1ccc(-n2nc3c(=O)n(CCCC(=O)NCc4ccccc4C)nc(C)c3c2C)cc1`, the Potency entry in assay [1], in assay [2], in assay [3], in assay [4], in assay [5] and in assay [6] was “inactive” each time.

For `COc1ccc(OC)c(NC(=O)Cc2c(C(=O)O)n(C)c3ccc(C)cc23)c1`, the Potency entry in assay [1], in assay [2], in assay [3], in assay [4], in assay [5] and in assay [6] was “inactive” each time.

In the case of `COCOCCn1cc(CN2CCS(=O)(=O)N(Cc3ccc(-c4ccc(Cl)cc4)cc3)C(CC(C)C)C2=O)nn1` (stereo unspecified), the Potency result in assay [1], in assay [2], in assay [3], in assay [4], in assay [5] and in assay [6] was “inactive” in each case.

Take `Cc1ccc2[nH]cc(C(c3ccccc3)c3ccc(C)s3)c2c1` (stereo unspecified): the Potency result in assay [1], in assay [2], in assay [3], in assay [4], in assay [5] and in assay [6] was “inactive” each time.

As for `N=C1/C(=C\c2ccc(OC(=O)c3ccccc3Cl)cc2)C(=O)N=C2SC(N3CCOCC3)=NN12`, the Potency in assay [1] is 19 µM (active). The Potency result in assay [2], in assay [3], in assay [4], in assay [5] and in assay [6] was “inactive” in each case.

For `Cc1ccc(S(=O)(=O)/N=C2\C=C(Nc3cccc(C(=O)O)c3)C(=O)c3ccccc32)c(C)c1`, the Potency in assay [1] is 26.9 µM (active). For the same compound, the Potency result in assay [2], in assay [3], in assay [4], in assay [5] and in assay [6] was “inactive” in each case.

On to `CCOC(=O)c1ccccc1NC(=O)CSc1nccn1Cc1ccco1`, for which the Potency entry in assay [1], in assay [2], in assay [3], in assay [4], in assay [5] and in assay [6] was “inactive” each time.

`NN=C1c2ccccc2C(=O)C1C(=O)C(c1ccccc1)c1ccccc1` (stereo unspecified): the Potency in assay [1] is 42.6 µM (active). Moreover, the Potency result in assay [2], in assay [3], in assay [4], in assay [5] and in assay [6] was “inactive” throughout.

For `Cc1nc(-c2cccc(NC(=O)Cc3ccccc3)c2)cs1`, the Potency result in assay [1], in assay [2] and in assay [4] was “inactive” throughout. In addition, the activation in assay [3] is 1.14% [at 17.1 µM, percent relative to cAMP agonist control] (inactive); in assay [6], 2.08% [at 30.8 µM] (inactive). Further, the activity change, negative = inhibition in assay [5] is -17.6% [at 30.8 µM] (inactive).

In the case of `Cc1ccc(Sc2ccc(S(=O)(=O)Nc3ccc(C(=O)O)cc3)cc2)cc1C`, in assay [1], the Potency was 67.5 µM (active). The Potency entry in assay [2], in assay [3], in assay [4], in assay [5] and in assay [6] was “inactive” each time.

With `CCC(=O)N1c2nc(C(C)C)nn2C2(CCCCC2)[C@@H]2CCCC[C@@H]21`, the Potency entry in assay [1], in assay [2], in assay [3], in assay [5] and in assay [6] was “inactive” in each case. For the same compound, the outcome in assay [4] was “inactive [at 12.7 µM]”.

Take `COc1ccc(C2c3c(-c4ccccc4O)n[nH]c3C(=O)N2Cc2ccco2)cc1` (stereo unspecified): the Potency result in assay [1], in assay [2], in assay [3], in assay [5] and in assay [6] was “inactive” in each case. In assay [4], the Potency result was “inactive and 37.9 µM (active)”.

`Cc1cc2nc3c(=O)n(CCc4ccccc4)c(=O)[nH]c3nc2cc1N`: the Potency in assay [1] was 12.6 µM (active). Also, the Potency result in assay [2] and in assay [4] was “inactive” in each case. Besides, the activation was 3.45% [at 17.1 µM, percent relative to cAMP agonist control] (inactive) in assay [3] and 15.2% [at 30.8 µM] (inactive) in assay [6]. In assay [5], the activity change, negative = inhibition was -6.16% [at 30.8 µM] (inactive).

As to `Cc1ccc2oc(=O)n(CCOc3ccccc3Cl)c2c1`, the Potency result in assay [1], in assay [2], in assay [3], in assay [4], in assay [5] and in assay [6] was “inactive” throughout.

As to `Oc1ccccc1-c1nc(NCc2ccccc2)c2ccccc2n1`, the Potency result in assay [1], in assay [2], in assay [3], in assay [4], in assay [5] and in assay [6] was “inactive” throughout.
